Assay [1] deals with CRL-7250. The experiment in a line: Cytotoxic Profiling of Annotated Libraries Using Quantitative High-Throughput Screening (AID 1296008). Also: potency is read from the fitted curve at half-maximal effect. As to max response: % is scaled to controls: 0 for no effect and ±100 for the full control effect. To be noted: Five cell lines viability, CellTiter-Glo ATP luminescence, 48-72 h; max response: stronger effect = lower value. A digest of the protocol: (§1)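 Compounds were pin-transferred onto cells and incubated 48 or 72 hr at 37 degree Celsius, 95% humidity. CellTiter-Glo was added, plates sat 10 min at room temperature, then ATP-coupled luminescence was imaged as the viability read-out.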
A general note: In ATP-based viability assays light output follows the ATP content of the culture.

Assay [2] has as its system HEK293. The assay is described as above. To be noted: Five cell lines viability, CellTiter-Glo ATP luminescence, 48-72 h; max response: stronger effect = lower value. A digest of the protocol: as §1
Assay [3] relates to HaCat. The description is as above. To be noted: Five cell lines viability, CellTiter-Glo ATP luminescence, 48-72 h; max response: stronger effect = lower value. A digest of the protocol: as §1
Assay [4] relates to KB-3-1. The assay is described as above. The note with it: Five cell lines viability, CellTiter-Glo ATP luminescence, 48-72 h; max response: stronger effect = lower value. A digest of the protocol: as §1
Assay [5] has as its system NIH3T3. Described as above. To be noted: Five cell lines viability, CellTiter-Glo ATP luminescence, 48-72 h; max response: stronger effect = lower value. The method, boiled down: as §1
The subject of assay [6] is MCC-13. Put plainly: qHTS assay to identify novel small-molecules to repurpose for Merkel cell carcinoma treatment (AID 1296009). To be noted: MCC and control cell lines, CellTiter-Glo viability, 72 h; series mostly up to 46 µM. The method, boiled down:
(§2)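 Luminescence from CellTiter-Glo, read 10 min after addition at room temperature, reported viability following a 72 hr, 37 degree celsius treatment with NPC or MIPE compounds in titration; values normalized to plate controls.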
On the technique in general: qHTS replaces the single test concentration by a dilution series.

In assay [7] the test system is MCC-26. Described as above. To be noted: MCC and control cell lines, CellTiter-Glo viability, 72 h; series mostly up to 46 µM. The method, boiled down: as §2
In assay [8] the test system is HACAT. The assay is described as above. To be noted: MCC and control cell lines, CellTiter-Glo viability, 72 h; at 44.8 µM (top of the series) unless noted. The method, boiled down:
as §2

The test system of assay [9] is P93_24. Put plainly: qHTS profiling for inhibitors of Plasmodium falciparum proliferation (AID 504749).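 Also: 0% = DMSO vehicle and full inhibition = artemisinin control.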 The note with it: P. falciparum in erythrocytes, SYBR Green DNA, 72 h; series mostly up to 28.7 µM. The method, boiled down: (§3)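 Fluorescence of SYBR Green-bound parasite DNA, read at 485/535 nm, served as the growth measure. Infected erythrocytes were cultured with compound 72 h; artemisinin (0.29 uM) and DMSO wells defined the normalization range.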

The subject of assay [10] is P94_40. The assay is described as above. The note with it: P. falciparum in erythrocytes, SYBR Green DNA, 72 h; series mostly up to 28.7 µM. A digest of the protocol: as §3
The subject of assay [11] is PAD. The assay is described as above. The note with it: P. falciparum in erythrocytes, SYBR Green DNA, 72 h; series mostly up to 28.7 µM. A digest of the protocol: as §3
Assay [12] deals with PC15. The assay is described as above. The note with it: P. falciparum in erythrocytes, SYBR Green DNA, 72 h; series mostly up to 28.7 µM. The method, boiled down: as §3
In assay [13] the test system is PC26. The assay is described as above. The note with it: P. falciparum in erythrocytes, SYBR Green DNA, 72 h; series mostly up to 28.7 µM. A digest of the protocol: as §3
The subject of assay [14] is PC49. The description is as above. To be noted: P. falciparum in erythrocytes, SYBR Green DNA, 72 h; series mostly up to 28.7 µM. The method, boiled down: as §3
Assay [15] has as its system SC27B. The description is as above. To be noted: P. falciparum in erythrocytes, SYBR Green DNA, 72 h; series mostly up to 28.7 µM. The method, boiled down: as §3
For assay [16], the system named is TAB109. Described as above. The note with it: P. falciparum in erythrocytes, SYBR Green DNA, 72 h; series mostly up to 28.7 µM. A digest of the protocol:
as §3

Assay [17] has as its system TAB113. The description is as above. The note with it: P. falciparum in erythrocytes, SYBR Green DNA, 72 h; series mostly up to 28.7 µM. The method, boiled down: as §3
Assay [18] has as its system TAB165. The description is as above. The note with it: P. falciparum in erythrocytes, SYBR Green DNA, 72 h; series mostly up to 28.7 µM. A digest of the protocol: as §3
The subject of assay [19] is W2. The assay is described as above. The note with it: P. falciparum in erythrocytes, SYBR Green DNA, 72 h; series mostly up to 28.7 µM. The method, boiled down:
as §3

Assay [20] has as its system HEK293T. Put plainly: qHTS assay to identify novel small-molecules to repurpose for Merkel cell carcinoma treatment (AID 1296009). To be noted: MCC and control cell lines, CellTiter-Glo viability, 72 h; at 44.8 µM (top of the series). The method, boiled down: as §2

Each structure is given as a SMILES string. “And” between values parts separate entries of the source, which are not always exact repeats. Equal entries are not always repeated. Inconclusive results are not listed. Where a structure was tested more than once in an assay, its records may differ in their call. Unmarked numbers belong to inactive results. The source made the active and inactive calls. Calls follow the shape of the dose curve; as a rule, active = well fitted inhibition curve with a large enough effect; inconclusive = small, poorly fitted or top-dose-only effect; inactive = flat fitted curve, though single readings scatter.
Also: nearly all actives have a fitted effect of over 60% in size.

Take `O=C(CCN1CCN(C(=O)OCc2cc(Cl)cc(Cl)c2)CC1)c1ccc2[nH]c(=O)oc2c1`: the max response in assay [1] was -14.6%; in assay [2] it was -21.4%; in assay [3], -8.98% and -29.3%; in [4] it was -3.38% and 0.622%; in assay [5] it was 1.12% and -60.6%. Moreover, in [1], the call was inactive. The Potency in [2] was 9.2 µM (active). Also, the Potency result in [6] and in assay [7] was “inactive” each time.

In the case of `CNC(=O)c1ccc2cc(C3(O)CCn4cncc43)ccc2c1` (configuration not stated), the max response in assay [1] was -2.53% and -8.91%; in assay [2] it was -5.04% and 1.96%; in [3], 0.87%; in assay [4], -2.71%; in [5] it was 3.68% and 1.07%. The result in [3], in assay [4] and in [8] was inactive. The Potency result in assay [6] and in assay [7] was “inactive” throughout.

`O=C(O)CCc1nc(-c2ccccc2)c(-c2ccccc2)o1`: the max response in assay [1] was -11.7% and 0.986%; in assay [2] it was -15.1% and -1.16%; in assay [3], -18.5%; in [4] it was -6.48%; in assay [5], 3.82%. Further, the molecule was classed as inactive in [3], in assay [4], in assay [5] and in [8]. The Potency result in assay [6] and in [7] was “inactive” each time.

In the case of `COc1ccccc1N1CCN(CCCNc2cc(=O)n(C)c(=O)n2C)CC1`, the outcome in assay [9], in assay [11], in assay [12], in [14], in assay [16] and in assay [1] was inactive. The outcome in [2], in [3], in assay [5], in assay [8] and in [20] was inactive. The Potency result in [10], in [13], in [15], in assay [17], in [18] and in [19] was “inactive” in each case. Moreover, the Potency entry in assay [6] and in assay [7] was “inactive” in each case. For the same molecule, the max response in assay [1] is -0.41%; in assay [4] it was 10% and -5.34% and -7.87%.

`C[C@@H](O)[C@H]1C(=O)N2C(C(=O)O)=C(S[C@@H]3CN[C@H](C(=O)N(C)C)C3)[C@H](C)[C@H]12`: the molecule was classed as inactive in assay [9], in assay [11], in [12], in assay [14], in assay [16] and in assay [1]. The outcome in assay [2], in assay [3], in [8] and in [20] was inactive. For the same molecule, the Potency result in assay [10], in [13], in assay [15], in [17], in assay [18] and in assay [19] was “inactive” throughout. Further, in [6], the Potency result was “inactive”. The max response in assay [1] is 3.74%; in [3], -2.71%; in assay [4], -4.18%; in assay [5], -2.02% and 0.837%.

Take `Clc1ccc(Cn2c(CN3CCCC3)nc3ccccc32)cc1`: the Potency result in assay [10], in assay [15], in [17], in assay [18], in assay [6] and in [7] was “inactive” each time. For the same molecule, the molecule was called inactive in assay [11], in assay [12], in [14], in assay [16], in assay [1] and in [3]. Also, the max response in [1] was -0.466%; in assay [2], -18%; in assay [3], -16.9%; in assay [4], 4.33% and 5.03%; in assay [5] it was 3.2% and 1.49%. The outcome in assay [8] is “inactive [at 17.4 µM]”.

On to `CC(C)(C)c1cc(C(=O)O)c(NC(=O)Nc2ccc3[nH]ncc3c2)s1`, for which the max response in assay [1] is -5.25% and -2.72%; in assay [2], -1.74% and 1.5%; in [3], -3.43%; in assay [4], -9%; in [5], -6.15%. Besides, the molecule was called inactive in [3], in assay [4], in [5] and in [8]. Besides, the Potency result in assay [6] and in assay [7] was “inactive” in each case.

Consider `O=C(O)c1ccccc1C(=O)Nc1ccc(-c2ccccc2)cc1`, for which the max response was 4.68% in assay [1], -10.6% in assay [2] and 9.98% in assay [4]. Also, the outcome in [3], in [4], in assay [5] and in assay [8] was inactive. Further, the Potency result in assay [6] and in [7] was “inactive” each time.

As to `CS(=O)c1ccc(-c2nc(-c3ccc(F)cc3)c(-c3ccncc3)[nH]2)cc1` (configuration not stated), the Potency in assay [1] was 19.1 µM (active); in assay [2], 8.55 µM (active). Further, the molecule was called inactive in [1], in assay [2], in [4] and in [20]. Further, the max response was 2.48% in assay [3]; 3.16% and 3.83% in assay [5]. Besides, the Potency entry in assay [6] and in assay [7] was “inactive” throughout.

As to `NC(=O)c1ccc2nc(-c3ccc(Oc4ccc(Cl)cc4)cc3)[nH]c2c1`, the max response was -25.5% in [1]; -0.499% in assay [3]; -2.72% and -4.33% in assay [5]. The outcome in assay [1], in [3] and in assay [8] was inactive. Further, the Potency entry in [6] and in assay [7] was “inactive” in each case.

`O=C(Nc1c(Cl)cncc1Cl)c1ccc(OC(F)F)c(OCC2CC2)c1`: the max response in [1] was -6.52%; in assay [2] it was 0.493%; in assay [5], -4.15%. Also, the call in assay [3], in assay [4] and in assay [8] was inactive. In addition, the Potency result in [6] and in assay [7] was “inactive” throughout.

Consider `CCN(CC)CCOC(=O)c1ccc(N)cc1`, for which the outcome in assay [9], in assay [11], in assay [12], in assay [14], in [16] and in assay [2] was inactive. Besides, the result in assay [3], in assay [8] and in [20] was inactive. Further, the Potency entry in assay [10], in assay [13], in assay [15], in [17], in [18] and in assay [19] was “inactive” in each case. In addition, in [6], the Potency result was “inactive”. Further, the max response was -12% in assay [1], 14% in [4] and -2.46% in assay [5].

Consider `CC(C)(C)COc1ccc(-n2cc(C(=O)O)cn2)cc1C#N`, for which the outcome in assay [1], in assay [3] and in assay [8] was inactive. The max response is 3.28% in [2], 7.58% in [4] and 3.94% in assay [5]. The Potency entry in assay [6] is “inactive”.

(Values after PubChem BioAssay (NCATS).)
